# In PubChem BioAssay (NCATS):
# Where “and” joins values, the source holds several entries; their conditions need not be identical. Equal values may be shown once. Records with an inconclusive call do not appear. A call without a number means that no potency is given here. A number with no mark means an inactive call. Calls of active or inactive are those of the source. Unless noted, the call rests on the fitted dose curve; in most records, active means well fitted curve in the direction sought with a large enough effect; inconclusive means small, poorly fitted or top-dose-only effect, or another doubt; inactive means no such curve, though single readings can be large; an effect the other way counts as inactive or inconclusive.
# Tests used:
# [1] = target: Cellular tumor antigen p53 (Homo sapiens) (UniProt P04637); test: Primary qHTS for small molecule compounds that upregulate eGFP-tagged delta133p53alpha (in N-terminal) cells. (AID 2060322); conditions: NCI-H358 eGFP-delta133p53alpha fluorescence, 24 h; activation: hits give high values; further: nearly all actives have a fitted effect of over 75% in size; further: potency means the concentration at half of the fitted maximal effect; on activation: series mostly up to about 56 µM
# In short: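 NCI-H358 cells pre-induced 24 h with 10 ng/ml doxycycline to express N-terminal eGFP-delta133p53alpha, then dosed 24 h at 37C without doxycycline; fixed, Hoechst-stained, GFP intensity by laser scanning cytometry, normalized to DMSO (0%) and 57.5 uM 5-azacytidine (100%).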
# [2] = target: Aldehyde dehydrogenase, mitochondrial (Homo sapiens) (UniProt P05091); test: qHTS for Inhibitors of the Aldehyde Dehydrogenase Family (ALDH2) Validation screens (AID 2061302; active means well fitted inhibition curve with a large enough effect; title and protocol of this record describe different tests; further: potency means the concentration at half of the fitted maximal effect)
# [3] = target: Retinaldehyde dehydrogenase 3 (Homo sapiens) (UniProt P47895); test: qHTS for Inhibitors of the Aldehyde Dehydrogenase Family (ALDH1A3) Validation screen (AID 2061312); further: nearly all actives have a fitted effect of over 45% in size
# [4] = target: Aldehyde dehydrogenase, mitochondrial (Homo sapiens) (UniProt P05091); test: qHTS for Inhibitors of the Aldehyde Dehydrogenase Family (ALDH2) Primary screen (AID 2061308); further: nearly all actives have a fitted effect of over 55% in size
# [5] = target: Retinaldehyde dehydrogenase 3 (Homo sapiens) (UniProt P47895); test: qHTS for Inhibitors of the Aldehyde Dehydrogenase Family (ALDH1A3) Primary screen (AID 2061315)
# [6] = qHTS for Inhibitors of the Aldehyde Dehydrogenase Family (ALDH1A2, ALDH1A3, ALDH2, ALDH3A1) (AID 2061307); further: nearly all actives have a fitted effect of over 50% in size
# [7] = target: Retinaldehyde dehydrogenase 3 (Homo sapiens) (UniProt P47895); test: qHTS for Inhibitors of the Aldehyde Dehydrogenase Family (ALDH1A3) Confirmatory screens (AID 2061311); further: nearly all actives have a fitted effect of over 60% in size
# [8] = target: Retinal dehydrogenase 2 (Homo sapiens) (UniProt O94788); test: qHTS for Inhibitors of the Aldehyde Dehydrogenase Family (ALDH1A2) Confirmation screens (AID 2061314); further: nearly all actives have a fitted effect of over 65% in size
# [9] = BET inhibitor-based combinations targeting novel dependencies in MECOM-rearranged (r) AML: OCI-AML3 cell line (AID 2202232); conditions: Potency: OCI-AML3 viability; further: potency means the concentration at half of the fitted maximal effect; nearly all actives have a fitted effect of over 35% in size
# In short: (§1)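 Viability of cells (500 per well) is scored by luminescent CellTiter-Glo at 48 hr post-dosing. Eleven-point titrations are normalized to DMSO and empty controls and reduced to AUC values.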
# [10] = BET inhibitor-based combinations targeting novel dependencies in MECOM-rearranged (r) AML: MV-4-11 cell line (AID 2202233); further: potency means the concentration at half of the fitted maximal effect; nearly all actives have a fitted effect of over 45% in size
# In short: (§2)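 Using pin-tool transfer, drugs were added in 11 doses to cells (500/well), incubated 48 hr, and assessed with CellTiter-Glo. Z-AUC is a mean-centring transformation applied separately to each screened line.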
# [11] = BET inhibitor-based combinations targeting novel dependencies in MECOM-rearranged (r) AML: HNT-34 cell line (AID 2202234); further: potency means the concentration at half of the fitted maximal effect; nearly all actives have a fitted effect of over 35% in size
# In short: as §2
# [12] = BET inhibitor-based combinations targeting novel dependencies in MECOM-rearranged (r) AML: AML-191 cell line (AID 2202236; further: potency means the concentration at half of the fitted maximal effect; nearly all actives have a fitted effect of over 35% in size)
# In short: as §1
# [13] = BET inhibitor-based combinations targeting novel dependencies in MECOM-rearranged (r) AML: AML-194 cell line (AID 2202237; further: potency means the concentration at half of the fitted maximal effect; nearly all actives have a fitted effect of over 40% in size)
# In short: as §1
# Chain of Cellular tumor antigen p53 (Homo sapiens) (P04637 whole entry, looked up): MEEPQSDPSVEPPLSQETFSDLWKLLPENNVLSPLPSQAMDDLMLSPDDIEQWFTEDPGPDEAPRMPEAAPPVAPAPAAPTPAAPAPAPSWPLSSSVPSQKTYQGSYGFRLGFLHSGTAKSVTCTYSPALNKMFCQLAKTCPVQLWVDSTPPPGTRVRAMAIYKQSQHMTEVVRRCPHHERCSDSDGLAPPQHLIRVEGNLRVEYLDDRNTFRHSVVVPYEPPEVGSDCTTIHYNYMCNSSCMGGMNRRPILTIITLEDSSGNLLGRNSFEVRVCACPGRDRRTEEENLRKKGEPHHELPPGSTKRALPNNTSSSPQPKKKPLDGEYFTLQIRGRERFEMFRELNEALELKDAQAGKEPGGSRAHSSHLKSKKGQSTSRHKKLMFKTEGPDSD
smiles,measurement,setting,value
O=C(O)C1CCCNC1 (stereo not drawn),activation,[1],-25.6%
same,Potency,[2],inactive
same,Potency,[3],inactive
CC(C(O)c1ccc(O)cc1)N1CCC(Cc2ccccc2)CC1 (stereo not drawn),activation,[1],-5.02% and -1% and -19.5%
same,Potency,[2],inactive
same,Potency,[4],inactive
same,Potency,[3],inactive
same,Potency,[5],inactive
COC(=O)C1=CO[C@@H](O)[C@@H]2C(CO)=CC[C@H]12,activation,[1],8.04%
same,Potency,[2],inactive
same,Potency,[4],inactive
same,Potency,[3],inactive
same,Potency,[5],inactive
COC(=O)C1=C(C)NC(C)=C(C(=O)OC)C1c1cccc(NC(=O)NCCCN2CCC(c3cccc(OC)c3)CC2)c1,Potency,[1],21.3 µM (active)
same,Potency,[2],inactive
same,Potency,[4],inactive
same,Potency,[3],inactive
same,Potency,[5],inactive
COc1cc2c(CCNC(C)=O)c[nH]c2cc1Cl,activation,[1],-18.2%
same,Potency,[2],inactive
same,Potency,[6],inactive
same,Potency,[7],inactive
same,Potency,[8],inactive
C[C@@]1(C2CCCC2)Cc2cc(OCC(=O)O)c(Cl)c(Cl)c2C1=O,activation,[1],4.66%
same,Potency,[2],inactive
same,Potency,[3],inactive
O=c1c(-c2ccc(O)cc2)coc2cc(OC3O[C@H](CO)[C@H](O)[C@H](O)[C@H]3O)cc(O)c12 (stereo partly drawn),activation,[1],21%
same,Potency,[2],44.7 µM (active)
NCCCCCCCCCCN,activation,[1],28.3%
same,Potency,[2],inactive
same,Potency,[3],inactive
CNCCCC12CCC(c3ccccc31)c1ccccc12,activation,[1],-7.08% and 22.3% and 47.4%
same,Potency,[2],inactive
same,Potency,[4],inactive
same,Potency,[3],inactive
same,Potency,[5],inactive
same,Potency,[9],18.6 µM (active)
same,Potency,[10],29.5 µM (active)
same,Potency,[11],23.5 µM (active)
same,Potency,[12],23.5 µM (active)
same,Potency,[13],26.3 µM (active)
CCN1CCCC1CNC(=O)c1cc(S(N)(=O)=O)ccc1OC (stereo not drawn),activation,[1],8% and -7.28%
same,Potency,[2],inactive
same,Potency,[3],inactive
CC12C(=O)OC(=O)C1(C)C1CCC2O1 (stereo not drawn),Potency,[1],1.69 µM (active)
same,Potency,[2],inactive
same,Potency,[3],inactive
O=C(O)CCC(=O)N1CCCC1C(=O)O (stereo not drawn),activation,[1],8.81%
same,Potency,[2],inactive
same,Potency,[3],inactive
Brc1c(Br)c(Br)c2[nH]cnc2c1Br,activation,[1],-55.8%
same,Potency,[2],inactive
same,Potency,[3],inactive
